Screening results deposited in PubChem by National Center for Advancing Translational Sciences (NCATS).
Sampled rows, rich in hits. Any-hit rate of the full collection: about 9.2%.
KDM4E inh: inhibitors of human JMJD2E histone demethylase. 230,000 compounds, 1.6% hits. JMJD2E catalytic domain, FDH-coupled NADH fluorescence (FDH is formaldehyde dehydrogenase). Potency, µM (titrated, usually from 57.1 µM), for inactives: at the top dose activity change, negative = inhibition, hits mostly inhibitors. B2RXH2;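 further: 0% = wells with enzyme and -100% = buffer wells without enzyme; nearly all actives have a fitted effect of over 50% in size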
HPGD block: HPGD (human) dehydrogenase inhibition; purified HPGD, NADH fluorescence kinetic, PGE2 substrate; P15428; Potency, µM, inactives show at the top dose activity change, negative = inhibition, actives largely listed as inhibitors; 150,000 compounds, 4.3% hits; further: on the % scale 0 is the no-effect control and ±100 the full control effect
Target sequence (P15428 whole entry, looked up): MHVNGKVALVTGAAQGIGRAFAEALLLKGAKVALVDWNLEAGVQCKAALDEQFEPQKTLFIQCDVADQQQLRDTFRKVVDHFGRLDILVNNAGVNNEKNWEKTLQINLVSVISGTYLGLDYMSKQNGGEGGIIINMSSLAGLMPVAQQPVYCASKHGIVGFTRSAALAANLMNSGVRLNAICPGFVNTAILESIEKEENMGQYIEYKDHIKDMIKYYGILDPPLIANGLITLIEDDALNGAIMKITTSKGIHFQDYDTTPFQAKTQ
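20 nM HPGD preincubated 15 min at room temperature with compound in 50 mM Tris-HCl pH 8, 0.01% Tween 20. Started with 1 mM NAD+ and 30 uM prostaglandin E2; NADH fluorescence (360/450 nm) read 5 times over 30-s intervals, last minus first.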
HTT ATP protect: protects HTT-Q103 PC12 cells, measured by ATP; AID 1471; Potency, µM (top dose mostly 56.4 µM), for the others: cytoprotection (ATP increase), hits mostly activators; 230,000 compounds, 0.14% hits; PC12 HTT-Q103 induced, cytoprotection, ATP luminescence, 40 h; active means well fitted curve in the direction sought with a large enough effect; inconclusive means small, poorly fitted or top-dose-only effect, or another doubt; inactive means no such curve, though single readings can be large; an effect the other way counts as inactive or inconclusive; further: % of control where 0% means no effect; nearly all actives have a fitted effect of over 45% in size
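Compounds added alongside 100 nM tebufenozide, which induces toxic Q103 huntingtin exon 1-GFP in stable PC12 cells; surviving cells quantified by luminescent ATP measurement. Medium: phenol red-free DMEM, 5% equine and 5% calf serum.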
ALDH1A1 block: inhibitors of human aldehyde dehydrogenase 1A1. Potency, µM (titrated, usually from 75.3 µM), for inactives: at the top dose activity, negative = inhibition, actives largely listed as inhibitors. P00352. AID 1030. 220,000 compounds, 7.3% hits. Purified ALDH1A1, NADH fluorescence, propionaldehyde substrate;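 further: plate controls were no enzyme wells and a reference inhibitor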
LMNA splice mod: LMNA splicing modulation; HeLa LMNA splicing GFP/RFP minigene ratio, 48 h; 200,000 compounds, 0.01% hits; Potency, µM (doses to about 46.1 µM), without a hit: top-dose ratio change, negative = inhibition, usual class: inhibitors; active means well fitted inhibition curve with a large enough effect in the signal ratio, with a control signal flat, not every such curve was filed as active; inconclusive means small, poorly fitted or top-dose-only effect, or effect the other way, or a change in a side signal; the % refers to the signal ratio; further: on the % scale 0 is the no-effect control and ±100 the full control effect
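Read-out is the ratio of GFP to DsRed2 object intensity, acquired by 488 nm laser-scanning cytometry on HeLa lamin A-EGFP minigene reporter cells. Compound incubation 48 hrs at 37 °C in Opti-MEM with 2% FBS; DMSO 0.5% final.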
HttQ103 aggreg: inhibitors of mutant huntingtin aggregate formation in PC12 cells. PC12 HttQ103-GFP aggregates, Acumen cytometry, 40 h. Potency, µM (doses to about 46.1 µM), for the others: at the highest dose activity change, negative = inhibition, hits mostly inhibitors. 220,000 compounds, 1.1% hits; active means well fitted curve in the direction sought with a large enough effect; inconclusive means small, poorly fitted or top-dose-only effect, or another doubt; inactive means no such curve, though single readings can be large; an effect the other way counts as inactive or inconclusive; further: on the % scale 0 is the no-effect control and ±100 the full control effect; nearly all actives have a fitted effect of over 60% in size
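Using laser scanning cytometry, GFP-positive aggregates were counted after lysis of PC12 cells induced with 100 nM tebufenozide to express HTT exon 1 Q103–GFP. Compounds were tested in titration.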
Active calls of the source: *; ? = inconclusive; nt = not tested or not shown; ! = not active in a repeat; [ ] = remark or other dose. Unless noted, the call rests on the fitted dose curve; in most records, active means well fitted inhibition curve with a large enough effect (not every such curve was filed as active); inconclusive means small, poorly fitted or top-dose-only effect, or another doubt; inactive means no such curve, though single readings can be large or run the other way. Potency means the concentration at half of the fitted maximal effect.

SMILES	KDM4E inh	HPGD block	HTT ATP protect	ALDH1A1 block	LMNA splice mod	HttQ103 aggreg
O=C(O)CNC(=O)C12CC3CC(CC(Cl)(C3)C1)C2	14%	nt	-25%	-3%	?	14%
C/C(=N\NC(=O)COc1ccc([N+](=O)[O-])cc1)C(C)(C)C	15%	-7%	-64%	20µM*	3%	-4%
COc1cccc(C2C(C#N)=C(N)OC3=C2C(=O)CC(c2ccco2)C3)c1OCc1ccc(F)cc1 (stereo not drawn)	-8%	-21%	-27%	-7%	14%[0.0737 µM]	-12%
CN1CCN(c2ncc3nc(-c4ccccc4)c(=O)n(-c4ccccc4)c3n2)CC1	nt	?	-44%	?	nt	nt
CCCC(=O)c1ccc(N2CCC(C)CC2)c(F)c1	3%	14µM*	nt	4%	5%	14%
O=C(OCC(=O)C12CC3CC(CC(C3)C1)C2)c1cccnc1Cl	5%	-4%	14%[10 µM]	?	-1%	-2%
Cc1ccc(/C=c2/sc3nnc(-c4ccccc4Cl)n3c2=O)o1	-1%	-22%	-2%	?	6%	13%
Cc1cccc(S(=O)(=O)Nc2cccc(-c3cn4ccsc4n3)c2)c1	6%	-23%	-12%	10µM*	?	3%
O=C(c1ccco1)N1CCCN(Cc2nc(-c3ccc4c(c3)OCO4)no2)CC1	-5%	nt	18%[10 µM]	22µM*	?	-9%[9.22 µM]
CCOC(=O)c1c(-c2ccccc2)csc1NC(=O)C1CCCO1 (stereo not drawn)	?	?	-32%	?	16%	-16%
CN(C)CC/C=C1\c2ccccc2COc2ccccc21	?	-8%	?	18µM*!	?	-12%
CCc1ccc(C(c2ccccc2)c2c(C)[nH]c3ccccc23)s1 (stereo not drawn)	nt	nt	nt	nt	5%[46 µM]	nt
O=C(NCCOc1ccc(Cl)cc1)C1CC(=O)N(c2ccc(F)cc2)C1 (stereo not drawn)	-3%	-12%	-5%[10 µM]	25µM*	?	-6%
OCCSCc1ccccc1	nt	-9%	-12%[10 µM]	0%[13.5 µM]	nt	nt
CC1CCCCN1C(=O)c1ccc(COc2ccc([N+](=O)[O-])cc2)o1 (stereo not drawn)	-3%	22µM*	nt	14µM*	?	-5%
COc1ccc(N(Cc2cccs2)C(=O)Nc2cccc(Cl)c2)cc1	nt	nt	nt	nt	-10%[46 µM]	nt
Cc1cc(/C=N/O)c(C)n1-c1ccc(Br)cc1	-2%	?	-37%[10 µM]	8.9µM*	?	?
CCN(CCCNC(=O)c1c(C)cc(=O)oc1C)c1cccc(C)c1	-2%	-18%	22%[10 µM]	10µM*	-3%	5%
CSc1nnc(-c2ccccc2Cl)o1	3%	32µM*	-3%	6%	12%	-2%
CCN(CC)S(=O)(=O)c1ccc(Cc2ncc(C(F)(F)F)cc2Cl)s1	-6%	-17%	-17%	?	?	-72%
O=C(Cc1ccc(-c2ccccc2)cc1)NCCS(=O)(=O)N1CCN(c2cccc(Cl)c2)CC1	nt	nt	nt	nt	-1%[46 µM]	nt
CC(=O)Nc1ccc(C(=O)/C=C/c2ccco2)cc1	?	-27%	-13%[10 µM]	?	-6%	12%
CCOc1ccccc1NC(=O)C(Sc1nnnn1C)c1ccccc1 (stereo not drawn)	-1%	nt	-56%	?	nt	-9%
Cc1cc(S(=O)(=O)NC2CCCCC2)ccc1-n1cnnn1	?	nt	-12%[10 µM]	-8%	-4%[46 µM]	-3%[9.22 µM]
NNc1ncnc2c1cnn2-c1ccccc1	?	-20%	-35%	18µM*	?	22µM*
COc1ccc(N(C(=O)CSCC(=O)Nc2cc(C)on2)C(C(=O)NC2CCCCC2)c2ccc(O)c(O)c2)cc1 (stereo not drawn)	11µM*	-13%	-2%[10 µM]	4%	-9%	-23%
CCOC(=O)C1CCN(C(=O)c2cc(C)n(C(C)(C)C)n2)CC1	-1%	nt	15%[10 µM]	nt	nt	-25%[9.22 µM]
